{
  "source": "PubChem BioAssay (EPA / NIEHS)",
  "key": {"[1]": {"assay": "Tanguay_ZF_120hpf_CIRC_legacy: (Legacy) Oregon State University Tanguay Lab 120 Hour Post-fertilization zebrafish Assay for Circulatory Malformation (AID 2283651)", "outline": "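Tropical 5D wild-type embryos, dechorionated with pronase at 4 hpf, were placed singly in wells at 6 hpf and exposed statically at 28C to 120 hpf (0.64% DMSO final). Circulatory malformation was scored present/absent by brightfield microscopy.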"}, "[2]": {"assay": "Tanguay_ZF_120hpf_SWIM_legacy: (Legacy) Oregon State University Tanguay Lab 120 Hour Post-fertilization zebrafish Assay for Swim Bladder Malformation (AID 2283654);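 note: swim bladder malformation in each larva scored yes or no under brightfield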", "outline": "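Dechorionated Tropical 5D wild-type embryos, placed singly from 6 hpf, were statically exposed at 28C to 120 hpf with 0.64% DMSO final; swim bladder malformation was scored present/absent by brightfield microscopy, gain of signal relative to DMSO controls.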"}, "[3]": {"assay": "Tanguay_ZF_120hpf_TRUN_legacy: (Legacy) Oregon State University Tanguay Lab 120 Hour Post-fertilization zebrafish Assay for Truncated Body (AID 2283655)", "outline": "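Single dechorionated zebrafish embryos received test chemical from 6 hpf in 0.64% DMSO, kept at 28C. At 120 hpf, brightfield inspection noted any truncated body.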"}, "[4]": {"assay": "Tanguay_ZF_120hpf_NC_legacy: (Legacy) Oregon State University Tanguay Lab 120 Hour Post-fertilization zebrafish Assay for Notochord and Tail Malformation (AID 2283656)", "outline": "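Dechorionated 5D zebrafish, 1/well from 6 hpf; static exposure to 120 hpf, 28C, sealed, dark; final DMSO 0.64% v/v. NC scored binary (present/absent); dead embryos not scored. Fit vs DMSO baseline, gain direction.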"}, "[5]": {"test_system": "Thyroperoxidase (TPO), gene 54314", "assay": "CCTE_Simmons_AUR_rTPO: CCTE's Amplex UltraRed Assay for Thyroperoxidase (TPO) Inhibition, Simmons Lab (AID 2283662);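 for AC50: potency for loss of signal meaning inhibition of peroxidase activity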", "outline": "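Endpoint is decreased Amplex UltraRed fluorescence after a 30-min, 37C reaction of rat thyroid microsomes with 300 uM H2O2. Eight test concentrations (5 nM–87.5 uM final) in 0.5% DMSO, three biological replicates each.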"}, "[6]": {"assay": "CCTE_Simmons_CellTiterGLO_HEK293T: Viability Assessment in CCTE's Assays for Thyroperoxidase (TPO) Inhibition, Simmons Lab (AID 2283665);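 for AC50: cells exposed to compound for 24 h before readout; actives reduce ATP signal below DMSO vehicle meaning cytotoxicity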", "outline": "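HEK293T cells in DMEM with 1% FBS were dosed with 8 concentrations (5 nM–87.5 uM final, 0.5% DMSO) for 24 hr at 37C; ATP content was read by CellTiter-Glo luminescence, loss-of-signal versus DMSO, three biological replicates.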"}},
  "note": "Inconclusive results are not listed. Activity calls are given as the source filed them. Rule for the calls: active = hit-call score of the fitted dose curve at least 0.9, where 1 is the maximum; inconclusive = response in the unintended direction; inactive = score below 0.9.",
  "data": [
    {"smiles": "O=C1c2c(O)cccc2Cc2cccc(O)c21", "values": [
      {"measurement": "outcome", "setting": "[1]", "value": "inactive"},
      {"measurement": "outcome", "setting": "[2]", "value": "inactive"},
      {"measurement": "outcome", "setting": "[3]", "value": "inactive"},
      {"measurement": "outcome", "setting": "[4]", "value": "inactive"},
      {"measurement": "AC50", "setting": "[5]", "value": "11.9 µM (active)"},
      {"measurement": "outcome", "setting": "[6]", "value": "inactive"}
    ]},
    {"smiles": "C=CCCCCCCCCCCCC", "values": [
      {"measurement": "outcome", "setting": "[1]", "value": "inactive"},
      {"measurement": "outcome", "setting": "[2]", "value": "inactive"},
      {"measurement": "outcome", "setting": "[3]", "value": "inactive"},
      {"measurement": "outcome", "setting": "[4]", "value": "inactive"}
    ]},
    {"smiles": "O=C(O)CC(O)(CC(=O)O)C(=O)O", "values": [
      {"measurement": "outcome", "setting": "[1]", "value": "inactive"},
      {"measurement": "outcome", "setting": "[2]", "value": "inactive"},
      {"measurement": "outcome", "setting": "[3]", "value": "inactive"},
      {"measurement": "outcome", "setting": "[4]", "value": "inactive"}
    ]},
    {"smiles": "CCN(CC)CCOc1ccc(C(=C(Cl)c2ccccc2)c2ccccc2)cc1", "values": [
      {"measurement": "outcome", "setting": "[1]", "value": "inactive"},
      {"measurement": "outcome", "setting": "[2]", "value": "inactive"},
      {"measurement": "outcome", "setting": "[3]", "value": "inactive"},
      {"measurement": "outcome", "setting": "[4]", "value": "inactive"}
    ]},
    {"smiles": "CCCCCCCCCCCCCCCCO", "values": [
      {"measurement": "outcome", "setting": "[1]", "value": "inactive"},
      {"measurement": "outcome", "setting": "[2]", "value": "inactive"},
      {"measurement": "outcome", "setting": "[3]", "value": "inactive"},
      {"measurement": "outcome", "setting": "[4]", "value": "inactive"}
    ]},
    {"smiles": "O=[Si]=O", "values": [
      {"measurement": "outcome", "setting": "[1]", "value": "inactive"},
      {"measurement": "outcome", "setting": "[2]", "value": "inactive"},
      {"measurement": "outcome", "setting": "[3]", "value": "inactive"},
      {"measurement": "outcome", "setting": "[4]", "value": "inactive"}
    ]},
    {"smiles": "CCCC(=O)O", "values": [
      {"measurement": "outcome", "setting": "[1]", "value": "inactive"},
      {"measurement": "outcome", "setting": "[2]", "value": "inactive"},
      {"measurement": "outcome", "setting": "[3]", "value": "inactive"},
      {"measurement": "outcome", "setting": "[4]", "value": "inactive"}
    ]},
    {"smiles": "CCOCCOCCO", "values": [
      {"measurement": "outcome", "setting": "[1]", "value": "inactive"},
      {"measurement": "outcome", "setting": "[2]", "value": "inactive"},
      {"measurement": "outcome", "setting": "[3]", "value": "inactive"},
      {"measurement": "outcome", "setting": "[4]", "value": "inactive"}
    ]},
    {"smiles": "O=C1O[C@H]([C@H](O)CO)C(O)=C1O", "values": [
      {"measurement": "outcome", "setting": "[1]", "value": "inactive"},
      {"measurement": "outcome", "setting": "[2]", "value": "inactive"},
      {"measurement": "outcome", "setting": "[3]", "value": "inactive"},
      {"measurement": "outcome", "setting": "[4]", "value": "inactive"},
      {"measurement": "AC50", "setting": "[5]", "value": "43.8 µM (active)"},
      {"measurement": "outcome", "setting": "[6]", "value": "inactive"}
    ]},
    {"smiles": "CC(=O)O", "values": [
      {"measurement": "outcome", "setting": "[1]", "value": "inactive"},
      {"measurement": "outcome", "setting": "[2]", "value": "inactive"},
      {"measurement": "outcome", "setting": "[3]", "value": "inactive"},
      {"measurement": "outcome", "setting": "[4]", "value": "inactive"}
    ]},
    {"smiles": "C=CCc1ccc(OC)c(OC)c1", "values": [
      {"measurement": "outcome", "setting": "[1]", "value": "inactive"},
      {"measurement": "outcome", "setting": "[2]", "value": "inactive"},
      {"measurement": "outcome", "setting": "[3]", "value": "inactive"},
      {"measurement": "outcome", "setting": "[4]", "value": "inactive"}
    ]},
    {"smiles": "CC(=O)[C@@]1(O)CC[C@H]2[C@@H]3CCC4=CC(=O)CC[C@]4(C)[C@H]3CC[C@@]21C", "values": [
      {"measurement": "outcome", "setting": "[1]", "value": "inactive"},
      {"measurement": "outcome", "setting": "[2]", "value": "inactive"},
      {"measurement": "outcome", "setting": "[3]", "value": "inactive"},
      {"measurement": "outcome", "setting": "[4]", "value": "inactive"}
    ]},
    {"smiles": "CCCCCCC(C=O)=Cc1ccccc1", "values": [
      {"measurement": "outcome", "setting": "[1]", "value": "inactive"},
      {"measurement": "outcome", "setting": "[2]", "value": "inactive"},
      {"measurement": "outcome", "setting": "[3]", "value": "inactive"},
      {"measurement": "outcome", "setting": "[4]", "value": "inactive"}
    ]},
    {"smiles": "CC1(C)C(=O)NC(=O)N1CO", "values": [
      {"measurement": "outcome", "setting": "[1]", "value": "inactive"},
      {"measurement": "outcome", "setting": "[2]", "value": "inactive"},
      {"measurement": "outcome", "setting": "[3]", "value": "inactive"},
      {"measurement": "outcome", "setting": "[4]", "value": "inactive"},
      {"measurement": "outcome", "setting": "[5]", "value": "inactive"},
      {"measurement": "outcome", "setting": "[6]", "value": "inactive"}
    ]},
    {"smiles": "CCCCCCCC(=O)OC", "values": [
      {"measurement": "outcome", "setting": "[1]", "value": "inactive"},
      {"measurement": "outcome", "setting": "[2]", "value": "inactive"},
      {"measurement": "outcome", "setting": "[3]", "value": "inactive"},
      {"measurement": "outcome", "setting": "[4]", "value": "inactive"}
    ]},
    {"smiles": "CC(C)(O)c1ccc(CNC(=O)c2cccnc2Oc2ccc(F)cc2)cc1", "values": [
      {"measurement": "outcome", "setting": "[4]", "value": "inactive"}
    ]},
    {"smiles": "Cn1cnc2c1c(=O)[nH]c(=O)n2C", "values": [
      {"measurement": "outcome", "setting": "[1]", "value": "inactive"},
      {"measurement": "outcome", "setting": "[2]", "value": "inactive"},
      {"measurement": "outcome", "setting": "[4]", "value": "inactive"}
    ]},
    {"smiles": "CC(=O)S[C@H](C(=O)N[C@H]1Cc2ccccc2[C@H]2CCC[C@@H](C(=O)O)N2C1=O)C(C)C", "values": [
      {"measurement": "outcome", "setting": "[2]", "value": "inactive"},
      {"measurement": "outcome", "setting": "[3]", "value": "inactive"}
    ]},
    {"smiles": "Oc1ccc(O)cc1", "values": [
      {"measurement": "outcome", "setting": "[3]", "value": "inactive"},
      {"measurement": "AC50", "setting": "[5]", "value": "0.767 µM (active)"},
      {"measurement": "AC50", "setting": "[6]", "value": "35.4 µM (active)"}
    ]},
    {"smiles": "CC(=O)OCC(COC(C)=O)OC(C)=O", "values": [
      {"measurement": "outcome", "setting": "[1]", "value": "inactive"},
      {"measurement": "outcome", "setting": "[2]", "value": "inactive"},
      {"measurement": "outcome", "setting": "[4]", "value": "inactive"}
    ]}
  ]
}
